Data: PubChem BioAssay (Tox21)
Results filed as inconclusive are left out. A call without a number means that no potency is given here. The source made the active and inactive calls. Calls follow the shape of the full dose curve.

Test: qHTS assay for small molecule agonists of the p53 signaling pathway - cell viability (AID 651633);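 also: p53RE-bla HCT reporter cells with a stable beta-lactamase p53 reporter; nearly all actives have a fitted effect of over 30% in size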
Details: p53RE-bla HCT-116 viability, ATP luminescence, 16 h; series mostly up to 83.3 µM
Source text: National Center for Advancing Translational Sciences [NCATS]
NIH Chemical Genomics Center [NCGC]
U.S. Environmental Protection Agency [EPA]
National Institutes of Environmental Health Sciences [NIEHS]
National Toxicology Program [NTP]
U.S. Food and Drug Administration [FDA]
p53, a tumor suppressor protein, is activated following cellular insult, including DNA damage and other cellular stresses. The activation of p53 regulates cell fate by inducing DNA repair, cell cycle arrest, apoptosis, or cellular senescence. The activation of p53, therefore, is a good indicator of DNA damage and other cellular stresses. […] The activation of the reporter gene under culture conditions can be detected by fluorescence intensity. This cell line was used to screen the Tox21 compound library in a 1536-well plate format and to identify agonists that activate the p53 signaling pathway.
Tox21 Assay Protocol Summary:
The p53RE-bla cells were dispensed at 4,000 cells/5 ul/well in 1536-well black wall/clear bottom plates using a Multidrop dispenser. After the assay plates were incubated at a 37 C/5% CO2 incubator for 5 hours, 23 nL of compounds dissolved in DMSO, positive controls or DMSO only was transferred to the assay plate by a pin tool. The plates were incubated at 37 C for 16 hours. After 1 uL of LiveBLAzerTM B/G FRET substrate was added using a Flying Reagent Dispenser, the plates were incubated at room temperature for 2 hours, and fluorescence intensity was measured by an Envision plate reader.
For cell viability readout that measures cytotoxicity, 4 ul/well of CellTiter-Glo reagent was added into the assay plates using a Flying Reagent Dispenser. After 30 min incubation at room temperature, the luminescence intensity in the plates was measured using a ViewLux plate reader.

SMILES	Potency
ClCC(Cl)Cl	inactive
CSc1nc(N=[N+]=[N-])nc(NC(C)C)n1	inactive
CC1=NNC(=O)N(/N=C/c2cccnc2)C1	inactive
O=S(=O)(O)C(F)(F)C(F)(F)C(F)(F)C(F)(F)C(F)(F)C(F)(F)F	inactive
CNC(=O)Oc1c(C(C)(C)C)cc(C)cc1C(C)(C)C	inactive
O=c1oc2ccccc2c(O)c1C1CCCc2ccccc21 (stereo not given)	inactive
Nc1n[nH]c(N)n1	inactive
CCCCOC(=O)c1ccccc1N	inactive
Cc1cc(C)c(C(=O)P(=O)(C(=O)c2c(C)cc(C)cc2C)c2ccccc2)c(C)c1	inactive
Cc1ncc2n1-c1ccc(Cl)cc1C(c1ccccc1F)=NC2	inactive
COc1cc(OC)nc(NC(=O)NS(=O)(=O)c2ncccc2C(=O)N(C)C)n1	inactive
OCCSCSCCO	inactive
CNC(=O)Oc1ccccc1C1OCCO1	inactive
BrCCCCCCBr	inactive
COC(=O)c1c(C(F)F)nc(C(F)(F)F)c(C2=NCCS2)c1CC(C)C	inactive
C[N+](=O)[O-]	inactive
Cc1cc(C)nc(Nc2ccccc2)n1	inactive
COc1cc(C[C@@H](C)N)c(OC)cc1C	inactive
O=C1c2ccccc2C(=O)c2ccccc21	inactive
CCCCCCI	inactive

SMILES	Potency
CN1CCN(C(=O)O[C@H]2c3nccnc3C(=O)N2c2ccc(Cl)cn2)CC1	inactive
CCC(Cl)[N+](=O)[O-] (stereo not given)	inactive
CCCSC(=O)Cl	inactive
CCNc1nc(NC(C)C)nc(OC)n1	inactive
CCOP(=S)(Oc1cnc(C(C)(C)C)nc1)OC(C)C (stereo not given)	inactive
Cc1ccccc1CO[C@@H]1C[C@@]2(C(C)C)CC[C@]1(C)O2	inactive
ClC(Br)Br	inactive
CC1(C)CON(Cc2ccccc2Cl)C1=O	inactive
O=C(Nc1ccccc1)N(Cc1ccc(Cl)cc1)C1CCCC1	inactive
CC(=O)Nc1cc([As](=O)(O)O)ccc1O	inactive
CCOC(=O)NC(=S)Nc1ccccc1NC(=S)NC(=O)OCC	inactive
N#Cc1c(Cl)cccc1Cl	inactive
CC(=O)CCc1ccc2c(c1)OCO2	inactive
O=CNC(N1CCN(C(NC=O)C(Cl)(Cl)Cl)CC1)C(Cl)(Cl)Cl (stereo not given)	inactive
CCOP(=O)(OCC)OP(=O)(OCC)OCC	inactive
CC1=C(C(=O)Nc2ccccc2)S(=O)(=O)CCO1	inactive
CN1C[C@@H](NS(=O)(=O)N(C)C)C[C@@H]2c3cccc4c3c(cn4C)C[C@H]21	inactive
O=C(Nc1ccccc1)c1ccccc1I	inactive
COC(=O)C(c1ccccc1)C1CCCCN1 (stereo not given)	inactive
COc1cccc(C(=O)NN(C(=O)c2cc(C)cc(C)c2)C(C)(C)C)c1C	inactive
